From the supplement of paper PMC8699584
“And” between values parts separate entries of the source, which are not always exact repeats. Equal values may be shown once. Where a name gives a salt, the structure may show the parent alone. ± gives the standard deviation of the averaged measurements.

Tests used:
[1] = test system: Molm13; experiment: cell viability relative to DMSO control (bortezomib = 0%); higher = less growth inhibition; conditions: 10 nM; 72 h
Outline: (§1)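 Acute myeloid leukemia cells, 1000 per well in 50 µL, were incubated for 72 h on 384-well plates with 679 approved and investigational compounds, each at a single 10 nM dose. Viability was read by CellTiter-Glo luminescence. Values were expressed as percentages through per-plate linear regression against DMSO-treated (100%) and positive-control-treated (0%) cells.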

[2] = test system: Mv4-11; experiment: as above; conditions: 10 nM; 72 h
Outline: as §1

SMILES	cell viability [1]	cell viability [2]
Cc1ccc(C(=O)N(CCCN)[C@@H](c2nc3cc(Cl)ccc3c(=O)n2Cc2ccccc2)C(C)C)cc1	2.83 ± 14%	6.27 ± 10%
O=C(NCc1cccc(O)c1)Nc1nc(-c2ccncc2)cs1	88.6 ± 11%	121 ± 9%
NS(=O)(=O)c1ccc(Nc2nc(OCC3CCCCC3)c3[nH]cnc3n2)cc1	104 ± 34%	109 ± 13%
COc1cc(Nc2c(C#N)cnc3cc(OCCCN4CCN(C)CC4)c(OC)cc23)c(Cl)cc1Cl [Bosutinib]	112 ± 24%	90.8 ± 17%
Nc1nc(O)c2ncn(CCC(CO)CO)c2n1 [Penciclovir]	111 ± 8%	104 ± 2.1%
CO[C@@H](C(=O)N1Cc2[nH]nc(NC(=O)c3ccc(N4CCN(C)CC4)cc3)c2C1)c1ccccc1	95.2 ± 34%	100 ± 3.8%
Cc1nc(-c2cn3c(n2)-c2ccc(-c4cnn(C(C)(C)C(N)=O)c4)cc2OCC3)n(C(C)C)n1	94.6 ± 8.3%	123 ± 5.4%
CC1(COc2ccc3c(c2)ncn3-c2ccc3cccc(N4CCC(N)CC4)c3n2)COC1 [Crenolanib]	14.9 ± 3.8%	18.2 ± 5.8%
COC1=CC(=O)c2ccccc2C1=O [2-Methoxy-1,4-naphthoquinone]	94.66 ± 0.11%	98.6 ± 9.1%
O=C(NOCC1CC1)c1ccc(F)c(F)c1Nc1ccc(I)cc1Cl	105 ± 1.4%	95.7 ± 9.2%
O=C1NC(=O)/C(=C/c2ccc3nccnc3c2)S1	102 ± 17%	113 ± 4.8%
COc1cc2ncnc(Nc3cccc(Br)c3)c2cc1OC	93.4% and 102%	99.1% and 113%
CC(C)=CCc1cc2c(cc1O)oc(=O)c1c3ccc(O)cc3oc21 [Psoralidin]	111 ± 27%	124 ± 22%
CC(C)Oc1ccc(C(=O)N[C@H](CNC(=O)CN(C)C)Cc2ccc(-c3cn4cccc([C@H](C)O)c4n3)cc2)cc1Cl	110 ± 19%	121 ± 9.3%
Cc1ccc(Nc2nccc(N(C)c3ccc4c(C)n(C)nc4c3)n2)cc1S(N)(=O)=O [Pazopanib]	101 ± 36%	104 ± 4.1%
CCCCCCCCCCCC(=O)NC[C@]1(C)CCC[C@]2(C)c3ccc(C(C)C)cc3CCC12 (stereo partly drawn) [Lauric Acid Leelamide]	93 ± 7.2%	104 ± 12%
Cc1c(Cn2c(C)nc3c(C(=O)O)cc(N4CCOCC4)cc32)cccc1C(F)(F)F	102 ± 5.3%	110 ± 17%

SMILES	cell viability [1]	cell viability [2]
S=C(NCc1ccc2c(c1)OCO2)N1CCN(c2ncnc3c2oc2ccccc23)CC1 [Amuvatinib(MP470)]	101 ± 10%	103 ± 15%
COc1cc2ncnc(Nc3cccc(O)c3)c2cc1OC	109 ± 6.3%	109 ± 8.6%
N=C(N)NC(=N)NCCc1ccccc1 [Phenformin hydrochloride]	91.3 ± 30%	107 ± 19%
Cc1ccc(S(=O)(=O)NC(=O)NN2CC3CCCC3C2)cc1 (stereo not drawn) [Gliclazide]	98.5 ± 5.5%	113 ± 6.1%
COc1ccc(-c2oc3c(CC=C(C)C)c(O)cc(O)c3c(=O)c2O)cc1 [Icaritin]	117 ± 8.4%	118 ± 1.5%
NC[C@@](O)(c1ccc(Cl)cc1)c1ccc(-c2cn[nH]c2)cc1	108 ± 8.3%	123 ± 20%
CN1CCN(c2nc(C3=C(c4c[nH]c5ccccc45)C(=O)NC3=O)c3ccccc3n2)CC1 [Sotrastaurin]	99 ± 21%	109 ± 11%
Oc1c2ccccc2c2c3c(cccc13)N=N2	114% and 102%	103% and 104%
CCc1cc(-c2n[nH]c(C)c2-c2ccc3c(c2)OCCO3)c(O)cc1O	102 ± 20%	94.9 ± 12%
CC(C)(C)c1nc2c3cc[nH]c(=O)c3c3cc(F)ccc3c2[nH]1 [Pyridone 6]	99.5 ± 18%	106 ± 7%
Cc1oncc1C(=O)Nc1ccc(C(F)(F)F)cc1 [Leflunomide]	91.3 ± 23%	118 ± 29%
COc1cc(Nc2ncc(F)c(Nc3ccc4c(n3)N(COP(=O)(O)O)C(=O)C(C)(C)O4)n2)cc(OC)c1OC [R788 (Fostamatinib) Disodium]	92 ± 3.9%	96.4 ± 10%
COc1cc2nccc(Oc3ccc(NC(=O)NC4CC4)c(Cl)c3)c2cc1C(N)=O [Lenvatinib (E7080)]	112 ± 6.8%	123 ± 14%
CCN1CCN(c2ccc(Nc3cc(N(C)C(=O)Nc4c(Cl)c(OC)cc(OC)c4Cl)ncn3)cc2)CC1	110 ± 17%	106 ± 16%
Cc1cn(-c2cc(NC(=O)c3ccc(C)c(Nc4nccc(-c5cccnc5)n4)c3)cc(C(F)(F)F)c2)cn1 [Nilotinib]	124 ± 9.8%	108 ± 16%
CC[C@@H]1C(=O)N(C)c2cnc(Nc3ccc(C(=O)NC4CCN(C)CC4)cc3OC)nc2N1C1CCCC1	64.7 ± 9.6%	96.8 ± 16%
Oc1ccc(-c2nc(-c3ccc(F)cc3)c(-c3ccncc3)[nH]2)cc1	94% and 105%	104% and 106%
